Several values for one entry are separate records, joined by “and”; a condition that tells them apart may be missing. Identical values can stand only once. Inconclusive results are not listed. Activity calls are given as the source filed them. Unless noted, how the calls were made is not given here.
What was measured:
[1] = tested on: Hepatitis C virus NS3 helicase; assay: blockers of NS3h binding to ssDNA – biochemical, fluorescence polarization, LOPAC1280 library, primary screen (AID 687035; in the data active means inhibition above about 37%); settings: Purified HCV NS3 helicase, Cy5-dT15 ssDNA binding fluorescence polarization; stronger effect = higher value; concentration not given here
[2] = compounds altering Cy5-DNA-NS3h complex signal – biochemical, LOPAC1280, artefact control for HCV NS3 helicase inhibitor project (AID 687037); settings: Cy5-DNA-NS3h complex fluorescence interference counterscreen
[3] = viability loss in pontine glioma line – cell-based, SU-DIPG-IV, MIPE4.0, CellTiter-Glo, qHTS, dose response (AID 1347063; cut-off not given, nearly all actives have AC50 up to about 30 µM;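 further: compound exposure lasted 48 hours before the viability readout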); settings: CellTiter-Glo ATP luminescence
[4] = growth inhibition of DIPG cells – cell-based, MIPE5.0 library, qHTS (AID 1347068; cut-off not given, nearly all actives have IC50 up to about 30 µM;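 on IC50: cells exposed to compound for 48 hours before viability readout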); settings: SU-DIPG-XXV viability
[5] = blockers of cellular phospholipid synthesis – cell-based, LOPAC library, screen 4, primary screen (AID 1347384); settings: animal cells, phospholipid biosynthesis inhibition screen; at 10 µM
[6] = molecular target: ATP-dependent translocase ABCB1 (Homo sapiens) (UniProt P08183); assay: P-glycoprotein substrate transport blockade – cell-based (AID 377; in the data active means fluorescence slope change above about 50%); settings: MDR1-expressing cells, fluorescent substrate accumulation slope; stronger effect = higher value; concentration not given here
[7] = tested on: Aerobactin synthetase IucA (Klebsiella pneumoniae, hypervirulent); assay: biochemical IucA inhibition screen of LOPAC library by absorbance (AID 1346212); settings: IucA enzyme assay, absorbance (OD) readout; stronger effect = lower value;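 tested at 8 µM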;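 further: 100% = no compound wells and 0% = no enzyme wells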
[8] = compounds altering circadian rhythm period length – cell-based, LOPAC library, luminescence reporter (AID 2774); settings: circadian reporter cells, at 7 µM, actives lie on both sides;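 further: values are relative to mean of DMSO wells on each plate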
[9] = viability loss in pontine glioma line – cell-based, SU-DIPG-XXV, MIPE5.0, CellTiter-Glo, qHTS, dose response (AID 1347065; cut-off not given, nearly all actives have AC50 up to about 26 µM;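 further: cells exposed to compound for 48 hours before ATP readout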); settings: CellTiter-Glo ATP luminescence
[10] = JHH-DIPG-1 glioma cell viability, MIPE5.0 library, CellTiter-Glo luminescence, qHTS (AID 1347067; cut-off not given, nearly all actives have AC50 up to about 26 µM;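 further: cells exposed to compound for 48 hours before readout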); settings: JHH-DIPG-1 glioma viability, CellTiter-Glo ATP luminescence
[11] = compounds altering HSF1 focus formation in cells – imaging, Selleck Cancer Library (AID 1347162; in the data active means plate-normalised HSF1 focus index below about 0.46); settings: human cells, HSF1 nuclear foci imaging, at 10 µM; SSMD: measured here: HSF1 foci SSMD mean; cell count: measured here: cell number; plate-normalised HSF1 focus index: stronger effect = lower value
[12] = rescue of PC12 cells from polyQ htt toxicity – LDH release (AID 1610); settings: PC12 mutant huntingtin toxicity, final LDH at 4 uM, stronger effect = lower value

Chain of ATP-dependent translocase ABCB1 (Homo sapiens) (P08183 whole entry, looked up): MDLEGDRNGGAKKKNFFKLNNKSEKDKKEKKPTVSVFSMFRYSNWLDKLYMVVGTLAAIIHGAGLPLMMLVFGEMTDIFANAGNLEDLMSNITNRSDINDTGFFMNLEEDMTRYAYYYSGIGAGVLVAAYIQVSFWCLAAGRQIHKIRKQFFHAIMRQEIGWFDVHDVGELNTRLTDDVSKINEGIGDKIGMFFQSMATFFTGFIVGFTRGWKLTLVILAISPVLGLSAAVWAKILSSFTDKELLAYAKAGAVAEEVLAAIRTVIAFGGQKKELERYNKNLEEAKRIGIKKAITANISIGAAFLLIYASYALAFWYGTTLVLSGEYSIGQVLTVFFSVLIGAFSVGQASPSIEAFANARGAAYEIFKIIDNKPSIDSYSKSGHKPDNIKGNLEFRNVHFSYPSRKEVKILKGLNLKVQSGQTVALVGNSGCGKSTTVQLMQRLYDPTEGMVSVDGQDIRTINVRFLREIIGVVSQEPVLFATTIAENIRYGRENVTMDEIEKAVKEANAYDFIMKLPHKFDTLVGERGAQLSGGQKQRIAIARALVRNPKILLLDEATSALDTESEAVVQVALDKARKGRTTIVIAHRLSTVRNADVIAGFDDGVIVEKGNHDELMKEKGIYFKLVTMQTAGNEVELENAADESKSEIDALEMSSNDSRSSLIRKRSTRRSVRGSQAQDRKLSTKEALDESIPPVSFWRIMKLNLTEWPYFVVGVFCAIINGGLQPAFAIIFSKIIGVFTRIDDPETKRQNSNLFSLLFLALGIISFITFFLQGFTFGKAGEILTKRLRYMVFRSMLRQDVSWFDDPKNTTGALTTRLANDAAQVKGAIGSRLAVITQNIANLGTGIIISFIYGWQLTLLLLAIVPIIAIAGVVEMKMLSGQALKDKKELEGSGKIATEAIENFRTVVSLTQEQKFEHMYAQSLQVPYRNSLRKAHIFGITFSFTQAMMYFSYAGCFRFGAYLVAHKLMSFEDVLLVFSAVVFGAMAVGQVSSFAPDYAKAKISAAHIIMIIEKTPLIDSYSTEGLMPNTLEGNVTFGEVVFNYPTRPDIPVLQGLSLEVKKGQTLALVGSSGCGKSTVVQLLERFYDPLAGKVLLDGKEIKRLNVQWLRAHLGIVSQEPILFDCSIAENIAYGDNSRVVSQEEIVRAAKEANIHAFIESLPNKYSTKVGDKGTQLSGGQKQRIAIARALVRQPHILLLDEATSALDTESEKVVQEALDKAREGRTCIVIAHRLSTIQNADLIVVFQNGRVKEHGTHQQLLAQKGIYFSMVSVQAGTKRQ

CC[C@@H](C(N)=O)N1CCCC1=O
inhibition [1]: -4% (inactive) | fluorescence ratio (interference) [2]: 1 (inactive) | outcome [3]: inactive | outcome [4]: inactive | outcome [5]: inactive

COc1ccc2c(c1)C13CCCC[C@@H]1C(C2)N(C)CC3 (stereo not given in full)
fluorescence slope change [6]: 14.1% (inactive) | remaining activity [7]: 108% (inactive)

Oc1cc2c(cc1O)[C@H]1c3ccccc3CN[C@@H]1CC2
period change [8]: -0.1 h (inactive)

CC(C)[C@]12O[C@H]1[C@@H]1O[C@]13[C@]1(O[C@H]1C[C@H]1C4=C(CC[C@@]13C)C(=O)OC4)[C@@H]2O
outcome [3]: inactive | AC50 [9]: 209 nM (active) | AC50 [10]: 83.3 nM (active) | IC50 [4]: 186 nM (active) | SSMD [11]: -5.07 | cell count [11]: 6670 | plate-normalised HSF1 focus index [11]: 0.769 (inactive)

CCCN1CCC[C@@H]2Cc3[nH]ncc3C[C@H]21
period change [8]: -0.035 hour (inactive) and -0.145 hour (inactive) | inhibition [1]: -2% (inactive) and -1% (inactive) | fluorescence ratio (interference) [2]: 1 (inactive) | remaining activity [7]: 117% (inactive) | outcome [5]: inactive

NCCc1c[nH]c2ccc(O)cc12
fluorescence slope change [6]: 73.4% (active) | period change [8]: -0.28 h (inactive) | inhibition [1]: -1% (inactive) | fluorescence ratio (interference) [2]: 1 (inactive) | remaining activity [7]: 107% (inactive) | outcome [5]: inactive

N#CC(O[C@@H]1O[C@H](CO[C@@H]2O[C@H](CO)[C@@H](O)[C@H](O)[C@H]2O)[C@@H](O)[C@H](O)[C@H]1O)c1ccccc1 (stereo not given in full)
outcome [10]: inactive

C=C[C@H]1CN2CC[C@H]1C[C@@H]2[C@H](O)c1ccnc2ccccc12
normalised LDH release [12]: 0.806

C#CC1(O)CCC2C3CCC4=CC(=O)CCC4(C)C3CCC21C (stereo not given)
outcome [9]: inactive

CN(C)Cc1c[nH]c2ccccc12
fluorescence slope change [6]: 124% (active)
